The campaign covered roughly 3,200 compounds. About 300 (9.4%) showed activity. Only a selection was taken, and actives are over-represented in it overall.
Test system: A673/TR/shEF
Experiment: cell viability (LOESS-normalised, relative to median of negative controls) (log2 ratio); higher = more viable cells (less compound effect), active = hit call of the paper (over 3 MAD below the median)
Conditions: treatment time: 72 h
Procedure, shortened: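 Viability of A673/TR/shEF Ewing sarcoma cells was determined by CellTiter-Glo luminescence. The cells, at 1,500 per well in 384-well plates, were grown with or without doxycycline from 24 h before compound addition to switch on EWS-FLI1 shRNA knockdown, then exposed for three days to library compounds at two or more concentrations or to DMSO controls. Signals were LOESS-corrected plate by plate, normalised to the negative-control median and log2-transformed.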

[1] = 0.25 µM, library screen: screen2, EWS-FLI1 expression: high (no doxycycline)
[2] = 0.25 µM, library screen: screen2, EWS-FLI1 expression: low (doxycycline-induced shRNA knockdown)
[3] = 2.5 µM, library screen: screen2, EWS-FLI1 expression: high (no doxycycline)
[4] = 2.5 µM, library screen: screen2, EWS-FLI1 expression: low (doxycycline-induced shRNA knockdown)
[5] = 0.25 µM, library screen: screen1, EWS-FLI1 expression: high (no doxycycline)
[6] = 0.25 µM, library screen: screen1, EWS-FLI1 expression: low (doxycycline-induced shRNA knockdown)
[7] = 2.5 µM, library screen: screen1, EWS-FLI1 expression: high (no doxycycline)
[8] = 2.5 µM, library screen: screen1, EWS-FLI1 expression: low (doxycycline-induced shRNA knockdown)

Measured: cell viability (log2)

CC(N)=NCCC[C@H](N)C(=O)O
inactive: [1] 0.0627 | [2] 0.0753 | [3] -0.0275 | [4] 0.0731

COc1ccccc1CNC(=O)CN(c1ccc(Cl)cc1)S(C)(=O)=O
inactive: [5] -0.0129 | [6] 0.0689 | [7] 0.0751 | [8] 0.0379

C=C1CCC(C2CC(=O)OC2=O)C(=O)CCC2C1CC2(C)C (stereo unspecified)
inactive: [5] 0.1 | [6] 0.128 | [7] 0.0855 | [8] 0.0593

Cc1nnc(SCC(=O)N2c3ccccc3-c3c(ssc3=S)C2(C)C)s1
inactive: [5] 0.0582 | [6] 0.0648 | [7] 0.115 | [8] 0.255

CC(C)=CCC/C(C)=C/C=C/C(C)=C/C=C/C(C)=C/C=C/C=C(C)/C=C/C=C(C)/C=C/C=C(\C)CCC=C(C)C
inactive: [5] 0.149 | [6] 0.105 | [7] 0.156 | [8] 0.123

CC(=O)O[C@@H]1CC2C(C)(C)C=CC(=O)[C@]2(C)C2CC[C@@]3(C)[C@H](c4ccoc4)OC(=O)C4OC43[C@@]21C (stereo partly specified)
inactive: [5] 0.059 | [6] 0.0804 | [7] 0.118 | [8] 0.149

NC1(C(=O)O)CCCCC1
inactive: [1] 0.0492 | [2] 0.114 | [3] -0.0212 | [4] 0.0608

NC1(C(=O)O)CC1
inactive: [5] 0.064 | [6] 0.0956 | [7] 0.122 | [8] 0.0925 | [3] 0.123 | [4] 0.0434
active: [1] -0.141 | [2] -0.0707

NC1(C(=O)O)CCCC1
inactive: [5] 0.102 | [6] 0.137 | [7] 0.134 | [8] 0.192

CN(C)C(=O)/C(=C\c1cccc(Br)c1)NC(=O)c1ccccc1
inactive: [5] 0.0622 | [6] 0.0915 | [7] 0.179 | [8] 0.181

O=C(O)c1cc2c(Cl)cc(Cl)cc2[nH]1
inactive: [5] 0.105 | [6] 0.0244 | [7] 0.0763 | [8] 0.0336

NCC1OC(OC2C(N)CC(N)C(OC3OC(CO)C(O)C(N)C3O)C2O)C(N)C(O)C1O (stereo unspecified)
inactive: [5] 0.0483 | [6] 0.0336 | [7] 0.164 | [8] 0.0237

C[S+]([O-])c1ccc(-c2nc(-c3ccc(F)cc3)c(-c3ccncc3)[nH]2)cc1 (stereo unspecified)
active: [7] -0.235 | 25 µM, library screen: screen1, EWS-FLI1 expression: high (no doxycycline) -0.108
inactive: 0.025 µM, library screen: screen1, EWS-FLI1 expression: low (doxycycline-induced shRNA knockdown) 0.136 | [5] 0.263 | [6] 0.121 | [8] 0.238 | 25 µM, library screen: screen1, EWS-FLI1 expression: low (doxycycline-induced shRNA knockdown) 0.274
0.29: 0.025 µM, library screen: screen1, EWS-FLI1 expression: high (no doxycycline)

COc1cc([S+](C)[O-])ccc1-c1nc2ncccc2[nH]1 (stereo unspecified)
inactive: [5] 0.101 | [6] 0.00949 | [7] 0.131 | [8] 0.0599

C/C1=C\CC(C)(C)/C=C\CC2(C)OC2CC1 (stereo unspecified)
inactive: [5] 0.0693 | [6] 0.00465 | [7] 0.118 | [8] 0.162

CC(C)CCC[C@@H](C)[C@H]1CC[C@H]2C3=CC[C@H]4C[C@@H](O)CC[C@]4(C)[C@H]3CC[C@]12C
inactive: [5] -0.0717 | [6] -0.021 | [7] 0.0758 | [8] 0.0695

C[C@H]1COC2=C1C(=O)C(=O)c1c2ccc2c1CCCC2(C)C
active: 25 µM, library screen: screen3, EWS-FLI1 expression: high (no doxycycline) -0.196 | 25 µM, library screen: screen3, EWS-FLI1 expression: low (doxycycline-induced shRNA knockdown) -0.308
inactive: 0.103 µM, library screen: screen3, EWS-FLI1 expression: high (no doxycycline) 0.0338 | 0.103 µM, library screen: screen3, EWS-FLI1 expression: low (doxycycline-induced shRNA knockdown) 0.0754 | 0.308 µM, library screen: screen3, EWS-FLI1 expression: high (no doxycycline) 0.0526 | 0.308 µM, library screen: screen3, EWS-FLI1 expression: low (doxycycline-induced shRNA knockdown) 0.0683 | 0.926 µM, library screen: screen3, EWS-FLI1 expression: high (no doxycycline) 0.0196 | 0.926 µM, library screen: screen3, EWS-FLI1 expression: low (doxycycline-induced shRNA knockdown) 0.0264 | 2.8 µM, library screen: screen3, EWS-FLI1 expression: high (no doxycycline) -0.0315 | 2.8 µM, library screen: screen3, EWS-FLI1 expression: low (doxycycline-induced shRNA knockdown) -0.0274 | 8.3 µM, library screen: screen3, EWS-FLI1 expression: high (no doxycycline) 0.0932 | 8.3 µM, library screen: screen3, EWS-FLI1 expression: low (doxycycline-induced shRNA knockdown) -0.035

CCN1CCC[C@H]1CNC(=O)c1c(OC)ccc(I)c1O
inactive: [1] 0.251 | [2] 0.174 | [3] 0.0364 | [4] 0.15

Cc1ccsc1C=C1SC(=S)N(CC(=O)O)C1=O
inactive: [5] 0.0973 | [6] 0.0799 | [7] 0.133 | [8] 0.152

C=CCN1C(=O)/C(=C2\SC(=S)N(c3c(C)n(C)n(-c4ccccc4)c3=O)C2=O)c2ccccc21
inactive: [5] -0.0187 | [6] -0.00404 | [7] 0.0713 | [8] -0.0309

OCC(O)C1NCC(O)C1O (stereo unspecified)
inactive: [1] 0.0417 | [2] 0.103 | [3] 0.000766 | [4] 0.0189

Cc1cc(N)c2ccccc2[n+]1CCCCCCCCCC[n+]1c(C)cc(N)c2ccccc21
inactive: [5] 0.139 | [6] 0.0436 | [1] 0.122 | [2] 0.0489
active: [7] -1.46 | [8] -0.54 | [3] -0.865 | [4] -0.463

CC[C@H]1C(=O)OC[C@@H]1Cc1cccn1C
inactive: [5] 0.154 | [6] 0.0128 | [7] 0.143 | [8] 0.0953

CC12CCCC(O)(C1)C1CC(C)(C)C1CC2 (stereo unspecified)
inactive: [5] 0.066 | [6] -0.02 | [7] 0.0972 | [8] 0.0732
